The source of these data is PubChem BioAssay (EPA / NIEHS).

A short description of assay [1]: TOX21_PR_BLA_Followup_Agonist_viability: Viability Assessment in the Tox21 HEK293 Progesterone Receptor (PR) Agonism Beta-lactamase Follow-Up Assay (AID 2283935).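 Further: signal loss means lower viability so actives are cytotoxic.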 In outline:
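PR-UAS-bla HEK293T cells in 2% charcoal-stripped FBS medium, plated 6 hr before compound addition, exposed 16 hr at 37C. Viability read by CellTiter-Glo ATP luminescence after 30 min at room temperature, in the same wells as the beta-lactamase readout.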

Assay [2] in a line: TOX21_PR_BLA_Followup_Antagonist_viability: Viability Assessment in the Tox21 HEK293 Progesterone Receptor (PR) Antagonism Beta-lactamase Follow-Up Assay (AID 2283936).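 Further: hits lower the luminescence signal meaning cytotoxicity.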 In a few lines: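 PR-UAS-bla HEK293T cells (3,000/well, 2% charcoal-stripped FBS) given compound plus R5020 agonist, 16 h at 37C. CellTiter-Glo added after bla read, 30 min at room temperature; luminescence loss indicates cytotoxicity.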

Assay [3] deals with PGR (gene 5241) (UniProt P06401). Briefly: TOX21_PR_LUC_Followup_Antagonist: Tox21 HEK293 Progesterone Receptor (PR) Antagonism Luciferase Follow-Up Assay (AID 2283938).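 Further: curve fitted upward as signal gain over DMSO baseline despite antagonist label.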 In outline: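 HEK293-PR-A-luc cells, 3,000/well, preincubated 5 h at 37C before compound addition in DMSO; 16 h compound exposure at 37C. ONE-Glo luciferase luminescence read after 30 min at room temperature, fitted relative to DMSO baseline.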
Sequence of PGR (gene 5241) (P06401 whole entry, looked up): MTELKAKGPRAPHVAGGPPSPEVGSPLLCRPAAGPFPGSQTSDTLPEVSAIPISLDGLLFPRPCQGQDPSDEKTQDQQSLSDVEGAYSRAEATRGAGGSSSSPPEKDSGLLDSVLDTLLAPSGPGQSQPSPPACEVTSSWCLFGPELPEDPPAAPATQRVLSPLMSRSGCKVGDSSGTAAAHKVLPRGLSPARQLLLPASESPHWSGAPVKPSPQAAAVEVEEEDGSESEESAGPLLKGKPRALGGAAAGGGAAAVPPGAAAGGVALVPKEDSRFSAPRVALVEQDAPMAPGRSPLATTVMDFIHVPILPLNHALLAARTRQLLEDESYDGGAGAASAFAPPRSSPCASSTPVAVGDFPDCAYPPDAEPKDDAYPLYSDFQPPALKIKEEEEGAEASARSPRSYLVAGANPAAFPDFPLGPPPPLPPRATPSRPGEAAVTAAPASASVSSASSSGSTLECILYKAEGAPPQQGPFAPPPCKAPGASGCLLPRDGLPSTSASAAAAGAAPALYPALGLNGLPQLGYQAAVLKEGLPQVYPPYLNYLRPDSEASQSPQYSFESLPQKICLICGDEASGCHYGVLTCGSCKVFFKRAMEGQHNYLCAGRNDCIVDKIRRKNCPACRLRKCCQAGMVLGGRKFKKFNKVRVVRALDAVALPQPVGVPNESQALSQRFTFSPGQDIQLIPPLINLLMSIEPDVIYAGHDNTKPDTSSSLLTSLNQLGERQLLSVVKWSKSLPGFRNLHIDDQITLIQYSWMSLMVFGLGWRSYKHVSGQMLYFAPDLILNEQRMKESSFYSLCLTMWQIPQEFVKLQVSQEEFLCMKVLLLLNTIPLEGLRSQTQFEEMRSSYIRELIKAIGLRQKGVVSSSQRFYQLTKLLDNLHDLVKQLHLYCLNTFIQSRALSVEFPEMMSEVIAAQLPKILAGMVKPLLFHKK

Assay [4] can be described thus: TOX21_PR_LUC_Followup_Antagonist_viability: Viability Assessment in the Tox21 HEK293 Progesterone Receptor (PR) Antagonism Luciferase Follow-Up Assay (AID 2283940). In a few lines:
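HEK293-PR-A-luc cells kept in charcoal-stripped FBS medium were plated 5 h before compound addition, then exposed 16 h at 37C; viability read as cellular ATP by luciferase luminescence, loss of signal indicating cytotoxicity.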

A short description of assay [5]: TOX21_PR_LUC_Followup_Agonist_viability: Viability Assessment in the Tox21 HEK293 Progesterone Receptor (PR) Agonism Luciferase Follow-Up Assay (AID 2283941).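 Further: loss of signal means cytotoxicity so actives lower viability.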 In outline: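 HEK293-PR-A-luc cells, kept in 10% charcoal-stripped FBS medium, were treated with compounds for 16 h at 37C. Viability read as cellular ATP by luciferase-coupled luminescence; loss of signal indicates cytotoxicity.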

Assay [6] deals with PGR (gene 5241) (UniProt P06401). Briefly: TOX21_PR_BLA_Followup_Antagonist_ratio: Tox21 HEK293 Progesterone Receptor (PR) Antagonism Beta-lactamase Follow-Up Assay, Ratio (AID 2283934). In a few lines:
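PR-UAS-bla HEK293T cells, 3,000/well in 2% charcoal-stripped FBS, given compound plus 1nM R5020 agonist for 16 hr at 37C. Beta-lactamase FRET substrate 2 hours, ratio cleaved/uncleaved fluorescence; viability by CellTiter-Glo in same wells.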

Assay [7] in a line: CEETOX_H295R_ESTRADIOL_noMTC: CeeTox H295R High-throughput Steroidogenesis Assay for Estradiol, maximum tolerated concentration (MTC) filtered results only (AID 2283919; active means hit-call score of the fitted dose curve at least 0.9, where 1 is the maximum; inactive means score below 0.9). As to conditions: actives raise or lower the signal. In a few lines: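 H295R human adrenal cells pre-stimulated 48 h with 10 uM forskolin, then exposed 48 h to chemical (0.1% DMSO final). Estradiol in medium measured by HPLC-MS/MS after MTBE extraction and dansyl derivatization; bidirectional fit versus DMSO, concentrations not MTT-filtered.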

The nature of assay [8]: CEETOX_H295R_PROG_noMTC: CeeTox H295R High-throughput Steroidogenesis Assay for Progesterone (PROG), maximum tolerated concentration (MTC) filtered results only (AID 2283920; active means hit-call score of the fitted dose curve at least 0.9, where 1 is the maximum; inactive means score below 0.9). The following applies: actives raise or lower the signal. In a few lines: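 H295R cells, prestimulated 48 h with 10 uM forskolin, exposed 48 h to chemical in 0.1% DMSO. Medium progesterone quantified by MTBE extraction and HPLC-MS/MS; bidirectional fit versus DMSO, concentrations not MTT-filtered.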

Assay [9] in a line: CEETOX_H295R_ESTRONE_noMTC: CeeTox H295R High-throughput Steroidogenesis Assay for Estrone, maximum tolerated concentration (MTC) filtered results only (AID 2283921; active means hit-call score of the fitted dose curve at least 0.9, where 1 is the maximum; inactive means score below 0.9). As to conditions: actives raise or lower the signal. In a few lines:
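H295R cells prestimulated 48 h with 10 uM forskolin, then exposed 48 h to chemical in 0.1% DMSO; medium estrone measured by HPLC-MS/MS after MTBE extraction and dansyl derivatization, fitted bidirectionally versus DMSO without MTT-based MTC filtering.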

Assay [10] is described as follows: CEETOX_H295R_TESTO_noMTC: CeeTox H295R High-throughput Steroidogenesis Assay for Testosterone (TESTO), maximum tolerated concentration (MTC) filtered results only (AID 2283924; active means hit-call score of the fitted dose curve at least 0.9, where 1 is the maximum; inactive means score below 0.9). As to conditions: actives raise or lower the signal. In a few lines: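 H295R cells prestimulated 48 h with 10 uM forskolin, then exposed 48 h to chemicals in 0.1% DMSO final. Testosterone in medium quantified by MTBE extraction and HPLC-MS/MS; bidirectional fit versus DMSO, concentrations […] filtered by MTT-based maximum tolerated concentration.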

Assay [11] concerns the target PGR (gene 5241) (UniProt P06401). Description: TOX21_PR_BLA_Followup_Agonist_ratio: Tox21 HEK293 Progesterone Receptor (PR) Agonism Beta-lactamase Follow-Up Assay, Ratio (AID 2283933). In outline: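 PR-UAS-bla HEK293T cells in medium with 2% charcoal-stripped FBS were dosed after 6 h plating and incubated 16 h at 37C. LiveBLAzer FRET substrate was added for 2 h at room temperature. Cleaved/uncleaved substrate ratio fitted against DMSO; CellTiter-Glo viability run in the same wells.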

For assay [12] the target is unchanged. Description: TOX21_PR_LUC_Followup_Agonist: Tox21 HEK293 Progesterone Receptor (PR) Agonism Luciferase Follow-Up Assay (AID 2283937; active means hit-call score of the fitted dose curve at least 0.9, where 1 is the maximum; inactive means score below 0.9). In a few lines:
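HEK293-PR-A-luc cells, conditioned 5 days in 10% charcoal-stripped FBS medium, seeded 3,000/well for 5 h, then compound-treated 16 h at 37C. ONE-Glo luminescence read after 30 min at room temperature; gain of signal versus DMSO.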

The target in assay [13] is Thyroid hormone receptor alpha (Rattus norvegicus) + Thyroid hormone receptor beta (Rattus norvegicus) (UniProt P18113+P63059). Briefly: TOX21_TR_LUC_GH3_Antagonist_Followup: Tox21 GH3 Thyroid Hormone Receptor Antagonism Luciferase Follow-Up Assay (AID 2283942). In outline:
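Antagonist mode: GH3 cells seeded 1,500/well, compounds at 15 concentrations (92 uM to 5nM final) plus T3 at 1.0 nM final, 24 h at 37C. Luciferase read with ONE-Glo after 30 min at room temperature.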

Assay [14] deals with THRA (gene 7067) (UniProt P10827). Description: TOX21_TRA_COA_Antagonist_Followup_ratio: Tox21 Thyroid Hormone Receptor alpha Antagonism through Coactivator Recruitment Follow-Up Assay, Ratio (AID 2283953). In a few lines: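 520:495 nm emission ratio (excitation 340 nm) reports fluorescein-SRC-2 peptide recruitment to GST-TRα LBD by TR-FRET with Tb anti-GST antibody. Values were normalized to DMSO (0%) and T3 control wells (100%); loss of signal indicated antagonism.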
Sequence of THRA (gene 7067) (P10827 whole entry, looked up, the tested form may be a part): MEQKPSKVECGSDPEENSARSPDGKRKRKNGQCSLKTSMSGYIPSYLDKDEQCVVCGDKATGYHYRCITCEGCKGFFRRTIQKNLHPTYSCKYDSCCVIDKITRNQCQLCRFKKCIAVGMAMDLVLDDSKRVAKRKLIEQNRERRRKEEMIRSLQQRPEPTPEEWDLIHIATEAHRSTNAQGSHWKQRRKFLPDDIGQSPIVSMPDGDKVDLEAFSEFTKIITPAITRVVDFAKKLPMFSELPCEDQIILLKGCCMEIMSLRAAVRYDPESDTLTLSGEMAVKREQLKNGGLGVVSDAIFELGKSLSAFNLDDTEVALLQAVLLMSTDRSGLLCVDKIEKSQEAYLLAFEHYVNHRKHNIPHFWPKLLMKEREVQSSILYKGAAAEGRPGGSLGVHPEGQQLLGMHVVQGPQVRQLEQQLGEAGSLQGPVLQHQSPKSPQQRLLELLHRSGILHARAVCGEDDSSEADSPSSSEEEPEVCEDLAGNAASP

Assay [15] has as its target THRB (gene 7068) (UniProt P10828). Description: TOX21_TRB_BLA_Antagonist_Followup_ratio: Tox21 Thyroid Hormone Receptor beta Antagonism Beta-lactamase (BLA) Follow-Up Assay, Ratio (AID 2283958). In outline: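 HEK293T cells with a GAL4-TRb LBD fusion and UAS-bla reporter, 3,000 cells/well in phenol red-free DMEM with 2% charcoal-stripped FBS. Exposed 18 h at 37C to 11 concentrations in triplicate; CCF4 460:530 nm ratio after 2 h, DMSO-referenced.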

Assay [16] can be described thus: TOX21_TRB_BLA_Antagonist_Followup_viability: Viability Assessment in the Tox21 Thyroid Hormone Receptor beta Antagonism Beta-lactamase (BLA) Follow-Up Assay (AID 2283961). In a few lines: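 HEK293T cells with GAL4-human TRβ LBD and UAS-bla reporter, 3,000 cells/well in 2% charcoal-stripped FBS medium; 11-point concentrations in triplicate, 18 h at 37C. Viability from ATP by CellTiter-Glo luminescence, 30 min RT, same plates.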

Results filed as inconclusive are left out. Calls of active or inactive are those of the source. How the source made its calls, unless noted: active means hit-call score of the fitted dose curve at least 0.9, where 1 is the maximum; inconclusive means response in the unintended direction; inactive means score below 0.9.

One may read the AC50 as the concentration giving half of the maximal activity seen.

Sequence of THRB (gene 7068) (P10828 whole entry, looked up, the tested form may be a part): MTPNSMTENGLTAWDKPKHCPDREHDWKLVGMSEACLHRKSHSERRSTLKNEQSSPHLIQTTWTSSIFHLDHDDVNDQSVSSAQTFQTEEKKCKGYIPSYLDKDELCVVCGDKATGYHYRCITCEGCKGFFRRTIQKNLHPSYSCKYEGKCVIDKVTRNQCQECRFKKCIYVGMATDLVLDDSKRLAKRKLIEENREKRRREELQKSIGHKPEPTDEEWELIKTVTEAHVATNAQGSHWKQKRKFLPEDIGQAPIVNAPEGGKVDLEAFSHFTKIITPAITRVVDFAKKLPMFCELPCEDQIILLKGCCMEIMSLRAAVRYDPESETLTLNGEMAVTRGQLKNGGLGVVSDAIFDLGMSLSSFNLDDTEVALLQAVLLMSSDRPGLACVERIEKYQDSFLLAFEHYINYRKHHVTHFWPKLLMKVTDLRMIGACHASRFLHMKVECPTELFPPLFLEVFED

Turning to `COc1ccc(O)c(C(C)(C)C)c1`, the result in [1], in [2], in assay [3], in assay [4] and in assay [5] was inactive.

With `CCCCCCCCCc1ccc(O)cc1`, in assay [6], the AC50 is 68.3 µM (active). The compound was classed as inactive in assay [1], in assay [2], in [3] and in assay [4].

Regarding `CCCCCCCCOC(=O)c1ccccc1C(=O)OCCCCCCCC`, the outcome in assay [7], in assay [8], in assay [9] and in assay [10] was inactive.

Take `CCC(=O)O[C@H]1CC[C@H]2[C@@H]3CCC4=CC(=O)CC[C@]4(C)[C@H]3CC[C@]12C`: the values for the concentration at half-maximal activity (AC50) in assay [11] and in assay [12] were 12 µM (active) and 6.3 µM (active), respectively. The result in assay [6], in assay [1], in assay [2], in [3], in assay [4] and in assay [5] was inactive.

For the compound `CO/C=C(/C(=O)OC)c1ccccc1COc1cccc(C(F)(F)F)n1`, the AC50 in assay [13] was 2.06 µM (active). Also, the result in [14], in assay [15] and in [16] was inactive.

For `O=C(O)C(F)(F)C(F)(F)C(F)(F)C(F)(F)C(F)(F)C(F)(F)C(F)(F)C(F)(F)C(F)(F)F`, the outcome in assay [8] was inactive.

Regarding `CC(C)(O)C(=O)Nc1ccc([N+](=O)[O-])c(C(F)(F)F)c1`, the outcome in assay [11], in assay [12], in assay [4] and in [5] was inactive.

Regarding `C[C@]12CCC(=O)C=C1CC[C@@H]1[C@@H]2CC[C@]2(C)C(=O)CC[C@@H]12`, in assay [6], the half-maximal activity concentration (AC50) was 9.75 µM (active). The outcome in assay [1], in assay [2], in [3], in [4] and in assay [5] was inactive.

On to `CC(C)(c1ccccc1)c1ccc(O)cc1`, for which the AC50 is 32.7 µM (active) in assay [6] and 35.3 µM (active) in [3]. Also, the compound was classed as inactive in assay [1], in assay [2], in assay [4] and in assay [5].
